Compounds with a hit are over-represented: about 3.6% of the library has one in this group of screens.
Anthrax LF inh2 = anthrax lethal factor protease inhibition. P15917. inhibition, % at 10 µM. 0.12% of 360,000 active. multiplex microsphere protease cleavage assay, LF; note: plate controls were buffer without enzyme for full effect and enzyme alone for no effect
Target sequence (P15917 whole entry, looked up): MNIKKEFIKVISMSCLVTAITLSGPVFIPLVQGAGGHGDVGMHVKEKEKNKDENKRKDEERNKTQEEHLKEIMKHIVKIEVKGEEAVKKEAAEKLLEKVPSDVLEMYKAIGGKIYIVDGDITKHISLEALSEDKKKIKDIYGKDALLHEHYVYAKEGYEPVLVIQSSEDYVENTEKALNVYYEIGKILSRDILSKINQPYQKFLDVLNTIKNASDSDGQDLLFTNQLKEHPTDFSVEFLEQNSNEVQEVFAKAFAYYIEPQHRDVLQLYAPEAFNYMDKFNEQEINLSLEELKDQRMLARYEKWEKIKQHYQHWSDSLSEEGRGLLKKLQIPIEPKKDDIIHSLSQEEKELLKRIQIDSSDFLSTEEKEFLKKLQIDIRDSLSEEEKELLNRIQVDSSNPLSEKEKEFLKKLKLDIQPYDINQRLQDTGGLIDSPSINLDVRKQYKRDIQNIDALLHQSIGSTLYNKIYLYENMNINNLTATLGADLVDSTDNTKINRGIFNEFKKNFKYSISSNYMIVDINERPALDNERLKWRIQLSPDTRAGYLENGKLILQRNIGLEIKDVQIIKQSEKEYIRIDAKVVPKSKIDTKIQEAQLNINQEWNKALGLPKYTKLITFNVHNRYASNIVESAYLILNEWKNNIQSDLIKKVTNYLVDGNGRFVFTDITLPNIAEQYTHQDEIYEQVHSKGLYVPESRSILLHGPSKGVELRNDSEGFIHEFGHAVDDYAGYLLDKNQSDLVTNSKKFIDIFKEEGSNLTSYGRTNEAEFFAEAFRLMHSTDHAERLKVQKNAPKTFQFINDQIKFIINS
BoNT-F LC inh = BoNT F light chain protease inhibition. AID 588497. inhibition, % at 10 µM. Multiplex microsphere protease cleavage assay, flow cytometry. 0.22% of 360,000 active; in the data active = inhibition above about 35%, passing the limit was not always enough; inconclusive = no clear call, values can overlap the other calls; note: plate controls were buffer without enzyme for full effect and enzyme alone for no effect
BoNT-A LC inh2 = inhibitors of Botulinum neurotoxin A light chain protease | multiplex microsphere protease substrate cleavage, flow cytometry | inhibition, % at 10 µM | 0.17% of 360,000 active; note: plate controls were buffer without enzyme for full effect and enzyme alone for no effect
Bead autofluor = counter-screen for toxin protease inhibitors: compound fluorescence. compound autofluorescence counterscreen, microsphere flow cytometry; stronger effect = higher value. 3.1% of 360,000 active. AID 624483. fluorescence intensity (concentration not given with the values); in the data active = fluorescence intensity above about 16000; inconclusive = no clear call, values can overlap the other calls
BJeLR viability = BJeLR cell viability loss | BJeLR (HRASV12) viability, CellTiter-Glo ATP luminescence, 48 h | inhibition, % (test concentration not listed) | 0.17% of 300,000 active; in the data active = inhibition above about 50%; inconclusive = no clear call, values can overlap the other calls
SARS 3CLpro inh = SARS-CoV 3CLpro protease inhibition; P0C6X7; recombinant SARS-CoV 3CLpro, quenched FRET peptide cleavage; inhibition, % at 6 µM; 0.14% of 290,000 active; in the data active = inhibition above about 12%
* hit, by the source's call; ? = inconclusive; nt = not tested or not shown. Cut-off read from the data, not from the text of the source, unless noted: active = inhibition above about 30%; inconclusive = no clear call, values can overlap the other calls; inactive = below that.

SMILES	Anthrax LF inh2	BoNT-F LC inh	BoNT-A LC inh2	Bead autofluor	BJeLR viability	SARS 3CLpro inh
COc1ccc2nc(C)cc(SCC(=O)Nc3c(C)cc(C)cc3C)c2c1	0	2	4	18106*	5	3
Cc1ccc(NC(=O)c2ccc(Cl)c(S(=O)(=O)N3CCCC3)c2)nc1	0	-5	0	5613	1	nt
COc1ccc(CN2C(=O)CC(=O)NC2=S)cc1	0	-4	-1	2641	-7	-2
C[C@H](N)c1nnc(SCC(=O)c2ccc(Cl)cc2)o1	1	-1	-1	16731*	-3	-1
CN(C(=O)/C(N=Nc1cccc(C(F)(F)F)c1)=C(\O)C(F)(F)F)c1ccccc1	-1	-1	-1	16687*	8	5
CCc1nc2ccc(C(=O)N(C)C(C)C)cn2c1N(CC)Cc1cccc(Br)c1	-5	-1	0	3105	nt	nt
Cc1noc(C)c1C(=O)OCC(=O)c1c[nH]c2ccccc12	53*	22	47*	14479	-5	1
COc1ccc2oc(=O)c(-c3nc(C)cs3)cc2c1	7	12	?	20394*	nt	1
CCSc1ccccc1C(=O)NCc1ccco1	-3	-3	-2	24013*	-6	0
CC1CCCC(NC(=O)c2cn(C)c3ccc(S(=O)(=O)N4CCCC4)cc3c2=O)C1C (configuration not stated)	nt	nt	nt	nt	7	1
CCc1cc(-c2cnnn2Cc2ccccc2)ccc1-c1cn(CC(C)C)nn1	-11	0	0	2907	nt	nt
FC(F)(F)c1nnc2sc(-c3cccs3)nn12	6	-7	0	6161	-3	-8
CC1OC(OC2CC(O)C3(CO)C4C(O)CC5(C)C(C6=CC(=O)OC6)CCC5(O)C4CCC3(O)C2)C(O)C(O)C1O (configuration not stated)	4	-9	0	5184	nt	nt
Cc1ccc(NC(=S)NNC(=O)CCn2cc(C)cn2)cc1	0	2	1	20267*	4	2
CCN(CC)S(=O)(=O)c1ccc2c(c1)nc(SCn1nnc3ccccc3c1=O)n2CC	0	-1	-1	23084*	4	1
COc1cc(NC(=O)c2cnc(NCc3ccccc3)nc2C)cc(OC)c1OC	0	12	0	3393	10	-1
CCN(CC(=O)Nc1ccccc1C(F)(F)F)C(=O)C1=COCCO1	-2	?	?	5301	-22	nt
O=C(NCc1cn2ccsc2n1)c1cccs1	3	1	-1	6138	-1	-3
CCOC(=O)c1cccc(NS(=O)(=O)c2c(C)[nH]c(=O)[nH]c2=O)c1	-10	1	1	19045*	-5	0
Cc1c(Br)c([N+](=O)[O-])nn1CC(=O)N(C)Cc1ccccc1	0	-1	0	4650	9	3
C=CCn1c(=O)/c(=C/c2cc(OC)c(OC)c(OC)c2)s/c1=C(/C#N)c1nc2ccccc2n1C	61*	58*	112*	2299	-14	5
COc1cccc(NP(=O)(Oc2ccc(Cl)cc2)Oc2ccc(Cl)cc2)c1	0	-4	-1	2247	-8	2
Cc1ccc2c(c1)N(CC(=O)NCc1ccco1)C(=O)CO2	0	-4	-2	7286	-3	4
O=C1NC[C@@H](CCCCN2CCN(CCC3CCCCC3)C(=O)C2=O)N(CC2CCCCC2)C1=O	14	-4	0	5623	nt	nt
CC(C)(C)c1ccc(-c2nc(C#N)c(NCc3cccnc3)o2)cc1	-3	-8	-3	17505*	-4	3
SMILES	Anthrax LF inh2	BoNT-F LC inh	BoNT-A LC inh2	Bead autofluor	BJeLR viability	SARS 3CLpro inh
CCN(CC)c1nc2c(c(=O)n(C)c(=O)n2C)n1CC(=O)c1ccccc1	nt	nt	nt	nt	-7	5
CC1=C(C(=O)Nc2ccccc2)C(c2ccco2)NC(=S)N1 (configuration not stated)	-1	-7	-2	24277*	0	0
CN(C)c1ccc(-c2noc(C3CCN(S(=O)(=O)c4cccc(Cl)c4)CC3)n2)cc1	-6	-11	?	17481*	-2	2
O=[N+]([O-])c1cc(Br)c(Nc2ccccc2)c([N+](=O)[O-])c1	-1	-6	-3	3507	60*	-2
O=C1C2CC=CCC2C(=O)N1c1ncn[nH]1 (configuration not stated)	-3	2	0	16218*	-3	-3
COc1cc(C(C(=O)NCC2CCCO2)N(C(=O)Cn2nnc3ccccc32)c2ccc(C(C)=O)cc2)ccc1O (configuration not stated)	17	-5	-4	3966	6	-2
N=c1c(S(=O)(=O)c2ccc(Cl)cc2)cc2c(=O)n3ccccc3nc2n1CCN1CCOCC1	6	6	5	21495*	8	2
Cc1ccc(S(=O)(=O)N(C)C)cc1NC(=O)c1cc(-c2ccco2)nc2ccccc12	0	-9	-1	5925	3	3
Cc1cc2c(cc(C(=O)OC(C)C(=O)NCc3ccc(F)cc3)n2C)o1 (configuration not stated)	-6	-7	0	3094	nt	nt
COc1ccccc1CC(=O)NNC(=O)c1ccc(C(C)(C)C)cc1	0	2	2	5620	5	4
CCOC(=O)c1cc(NC(=O)c2ccc(OC)cc2)c(=O)oc1-c1ccccc1	-4	-2	?	22500*	9	2
CCOc1ccccc1NC(=O)CN(c1ccc(OC)cc1)S(=O)(=O)c1c(C)noc1C	1	-3	-2	16905*	19	-1
CCc1ccc(S(=O)(=O)c2nnn3c2nc(N2CCOCC2)c2ccccc23)cc1	-1	3	1	4247	6	3
Cc1sc2nc(CN3CCCCC3)nc(Cl)c2c1C	1	-6	-1	2599	0	1
C/C(Cn1cnc([N+](=O)[O-])n1)=N\NC(=O)c1ccc(F)cc1	-5	9	0	3522	-3	0
CC(C)(C)c1ccc(S(=O)(=O)N2CCN(c3ncccn3)CC2)cc1	-2	-6	0	2046	5	2
CCC(=NCCCn1ccnc1)c1c(O)n(-c2ccccc2)c(=O)[nH]c1=O	-25	?	?	4102	-7	-4
Cc1ccccc1N1CCN(CCN2C(=O)CC(=C3c4ccccc4-c4ccccc43)C2=O)CC1	-2	-5	0	16193*	5	0
O=C(Cc1ccc(S(=O)(=O)N2CCOCC2)s1)Nc1ccccc1Br	-9	-18	2	6041	-4	2
CC(C)CN(C(=O)COC(=O)C12CC3CC(CC(C3)C1)C2)c1c(N)n(Cc2ccccc2)c(=O)[nH]c1=O	0	9	2	?	0	nt
COc1cc(C(=O)NCCC(=O)NCCCN2CCCCC2)cc(OC)c1OC	-6	-6	-7	25617*	9	-1
CCC(=O)NC(=S)NNC(=O)COc1ccc(Br)cc1	0	-2	0	2507	2	3
